Screening results from PubChem.
Sampled rows, rich in hits. Any-hit rate of the full collection: about 2.4%.
SENP7 block = inhibitors of human SENP7 protease; Q9BQF6; recombinant SENP7, Z-RLRGG-aminoluciferin luminescence, 40 min; inhibition, % at 5 µM; actives 1.5% (n = 330,000); AID 434973;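 active = inhibition above about 50% at the single test dose, limit read from the data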;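 note: plate controls were DMSO with enzyme for no effect and no enzyme buffer wells for full effect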
Target sequence (Q9BQF6 706-1050 limits assumed): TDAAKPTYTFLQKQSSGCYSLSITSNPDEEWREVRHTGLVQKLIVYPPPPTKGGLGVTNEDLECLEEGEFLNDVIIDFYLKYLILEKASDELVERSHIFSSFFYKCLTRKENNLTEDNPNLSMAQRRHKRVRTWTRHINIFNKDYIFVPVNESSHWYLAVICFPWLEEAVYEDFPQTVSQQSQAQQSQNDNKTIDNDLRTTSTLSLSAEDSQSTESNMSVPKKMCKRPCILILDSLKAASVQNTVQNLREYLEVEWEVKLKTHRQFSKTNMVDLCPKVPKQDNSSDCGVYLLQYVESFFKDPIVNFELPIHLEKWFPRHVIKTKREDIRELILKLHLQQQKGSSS
Platelet DG rel = platelet dense granule release activity. human platelet-rich plasma, SFLLRN dense granule ATP release, luminescence. actives 0.22% (n = 300,000). inhibition, %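 (compounds screened at 7.5 µM in platelet-rich plasma)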. AID 1663;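 active = mean replicate score, as percent of positive control, at or above 50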
SENP8 block-1 = SENP8 protease inhibition; Q96LD8; purified SENP8, Z-RLRGG-aminoluciferin cleavage, luminescence; inhibition, % at 10 µM; actives 1.2% (n = 330,000); AID 2540; in the data active = inhibition above about 50%
Target sequence (Q96LD8 whole entry, looked up): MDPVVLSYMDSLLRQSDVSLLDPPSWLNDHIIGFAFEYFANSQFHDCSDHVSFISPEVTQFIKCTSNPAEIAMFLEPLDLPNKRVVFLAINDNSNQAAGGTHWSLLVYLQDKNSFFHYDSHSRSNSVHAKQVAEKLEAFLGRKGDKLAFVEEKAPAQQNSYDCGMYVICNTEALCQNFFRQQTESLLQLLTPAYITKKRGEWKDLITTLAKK
SENP8 block-2 = blocks human SENP8 cleavage of Nedd8 substrate | Q96LD8 | recombinant SENP8, Nedd8 substrate fluorescence | inhibition, % at 20 µM | actives 0.64% (n = 360,000) | AID 602440; in the data active = inhibition mostly above about 40%, no sharp cut-off; inactive = mostly below about 27%
SENP6 inh = inhibitors of human SENP6 protease. Q9GZR1. Recombinant SENP6 catalytic domain, aminoluciferin luminescence. inhibition, % at 10 µM. actives 1.8% (n = 330,000);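 active = inhibition above about 50% at the single tested dose, limit read from the data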;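 note: plate controls were DMSO wells with enzyme for no effect and DMSO wells lacking enzyme for full effect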
SENP8 inh conf = confirmation of human SENP8 protease inhibitors; inhibition, % at 25 µM; purified SENP8, Nedd8-AMC/pro-Nedd8 cleavage fluorescence, 30 min; actives 15% (n = 1,400); shares compounds with SENP8 block-2; in the data active = inhibition mostly above about 39%, no sharp cut-off; inactive = mostly below about 34%
Active calls of the source: *; . = not tested or not shown.

SMILES	SENP7 block	Platelet DG rel	SENP8 block-1	SENP8 block-2	SENP6 inh	SENP8 inh conf
CC(OC(=O)c1ccc(Br)o1)C(=O)Nc1ccc2c(c1)OCCO2 (configuration not stated)	10	.	-3	4	0	.
O=C(CCNS(=O)(=O)c1ccc(Br)cc1)N1CCN(c2ccccc2O)CC1	-5	10	1	24	-13	.
Cc1ccc(NC(=O)Nc2nnc(-c3ccccc3)o2)cc1	6	3	0	6	-7	.
Cc1c(Cl)c(C(=O)NNC(=S)NCc2ccco2)nn1C	-7	-2	-10	40*	-12	14
CCN(CC)c1ccc(/C=C2/C(=O)N(c3ccc([N+](=O)[O-])cc3)N=C2N2CCOCC2)cc1	3	-10	4	.	10	.
O=C(Nc1ccc(N2CCN(C(=O)c3ccccc3)CC2)cc1)c1ccc([N+](=O)[O-])o1	.	-1	.	51*	.	31
Oc1ccc(Nc2ncnc3c2oc2ccccc23)cc1	3	4	3	-20	9	.
Cc1sc2ncnc(N3CCC(C(=O)N4CC(C)SC4=Nc4ccc(Cl)cc4)CC3)c2c1C (configuration not stated)	.	.	.	16	.	.
COc1cc(/C=C2/C(=O)NN(c3cccc(Cl)c3)C2=O)cc(OC)c1O	0	3	-2	32	2	.
CC[C@@H](C)C(NC(=O)OC(C)(C)C)c1cn([C@@H](Cc2cc3ccccc3[nH]2)C(=O)N2CCN(C(=O)OC(C)(C)C)CC2)nn1 (some centres not stated)	10	-1	-13	3	-12	.
O=C(Cn1nc(Cc2ccncc2)c2ccccc2c1=O)N1CCc2ccccc2C1	10	.	12	84*	31	94*
O=C(O)c1ccccc1-c1ccccc1C(=O)Nc1ccc(-c2nc3cc(Cl)ccc3o2)cc1	13	4	20	-396	25	.
O=C(CCN1C(=O)/C(=C/c2ccccc2Cl)SC1=S)NC1CCCC1	1	-7	8	11	2	.
CC1(C)Oc2ccc3ccc(=O)oc3c2/C(=C/NNC(N)=O)C1=O	-2	10	-2	-16	7	.
Cc1ccc(OC(C)C(=O)N(Cc2cccs2)C2CCS(=O)(=O)C2)cc1C (configuration not stated)	6	-28	-11	41*	5	8
CC(C)N(Cc1ccccc1)S(=O)(=O)c1cccs1	-3	.	11	26	-1	.
Cc1cc(C2=NNC(=NC3CC3)SC2)c(C)n1-c1ccccc1	.	6	.	-28	.	.
COc1ccccc1-c1cnc(C(O)c2ccc(F)cc2C)[nH]1 (configuration not stated)	.	.	.	13	.	.
c1ccc(Sc2ccccn2)cc1	-9	8	-4	40*	-16	15
O=C(Nc1ccc(F)cc1)OCCOc1ccc([N+](=O)[O-])cc1	4	2	9	24	14	.
CCOc1ccc2nc(NC(=O)NC3CCCCC3)sc2c1	2	10	-2	15	-4	.
O=C(COC(=O)c1ccc([N+](=O)[O-])o1)NC1CCS(=O)(=O)C1 (configuration not stated)	4	1	3	50*	-8	89*
CC(C)C1Cc2c(sc3ncnc(NN)c23)CO1 (configuration not stated)	-11	-14	-8	42*	3	11
COC/C=C/C1=CC2=CC(=O)C(C)(OC(=O)c3cnc4ccccc4n3)C(=O)C2=CN1CCOC (configuration not stated)	8	4	5	54*	20	47*
O=C(Nc1ccc(Cl)cc1)c1ccc2c(=O)n3c(nc2c1)CCCCC3	4	2	-11	14	-11	.
SMILES	SENP7 block	Platelet DG rel	SENP8 block-1	SENP8 block-2	SENP6 inh	SENP8 inh conf
O=C(CCS(=O)(=O)Cc1ccccc1F)N1CCc2ccccc2C1	0	13	4	67*	5	75*
COC(=O)CC1(c2ccc(OC)cc2)C(=O)c2ccccc2C1=O	-10	4	-5	-8	-22	.
CC(=O)Nc1ccc(NC(=O)COC(=O)c2ccc([N+](=O)[O-])o2)cc1	12	.	12	34*	15	85*
c1coc(-c2nnc(-c3ccco3)nn2)c1	11	1	55*	87*	73*	70*
Cc1ccc(C)c(C2C(=O)c3ccccc3C2=O)c1	-4	-17	-12	10	-17	.
COc1ccccc1NC(=O)CSC(N)=O	-4	7	-4	46*	-10	17
Cc1nnc(N/N=C/c2cccc(C(F)(F)F)c2)n1N	4	0	2	49*	3	22
NNc1nnc2c3cc(F)ccc3n(CCc3ccccc3)c2n1	-1	3	5	52*	17	39
COC(=O)CSc1nnc(CNS(=O)(=O)c2ccc(C)cc2)n1C	-3	1	-1	42*	7	-1
Cc1cc(C(=O)Nc2cnc3ccccc3c2)ccc1[N+](=O)[O-]	9	3	-28	21	-18	.
COc1ccc(CNC(=O)Cn2cc([N+](=O)[O-])cn2)cc1	-6	-2	-5	44*	-32	-11
COc1cccc(C(O)c2cnc(C(C)C)n2C)c1 (configuration not stated)	-4	-2	1	3	-2	.
COCCCNC(=O)c1ccc2c(c1)OCO2	5	1	-2	45*	1	12
O=C(NC(=S)Nc1cccnc1)c1cc2ccccc2o1	28	10	-6	18	28	.
O=C(CSc1nc(=O)n2ccccc2n1)NCc1ccccc1	12	10	-5	-58	-5	.
O=C(Nc1cccc(Cl)c1)c1ccc(NCCCN2CCOCC2)c([N+](=O)[O-])c1	0	-10	-6	41*	-6	13
Cc1ccc(C(=O)OCC(=O)Nc2cccc(Cl)c2C)c(O)c1	1	17	-1	-13	-7	.
Cc1onc(-c2c(Cl)cccc2Cl)c1C(=O)N=S(C)(=O)c1ccccc1 (configuration not stated)	2	13	-4	41*	-7	8
CS(=O)(=O)N1CCN(c2ccc([N+](=O)[O-])c(NCc3ccccc3)c2)CC1	-13	8	-9	45*	-4	23
C=CCC(C(=O)OC)(C(=O)OC)c1ccc([N+](=O)[O-])cc1[N+](=O)[O-]	3	4	0	42*	18	11
CN(C(=S)Nc1ccc(Oc2ccccc2)cc1)c1ccc(O)cc1	.	-12	.	46*	.	15
CC[C@]12c3[nH]c4cc(-c5ccco5)ccc4c3CCN1C(=O)[C@@H](CC(=O)NCc1cccc(C(F)(F)F)c1)C[C@@H]2C(=O)N1CCN(C(=O)c2ccco2)CC1	3	.	.	-366	.	.
NNC(=O)C(Cc1cnc[nH]1)NC(=O)OCc1ccccc1 (configuration not stated)	2	-3	0	21	-7	.
COc1ccc(-c2coc3cc(O)ccc3c2=O)cc1OC	3	18	-9	-384	10	.
COc1cccc(N=Nc2c(=O)[nH]n3c(=O)c4c([nH]c23)CCC4)c1	1	14	-4	31	5	.
